Measured values: PubChem BioAssay (Tox21)
Records with an inconclusive call do not appear. Calls of active or inactive are those of the source. Unless noted, calls follow the shape of the dose curve; as a rule, active = well fitted curve in the direction sought with a large enough effect in the repeat runs; inconclusive = weak or mixed curves; inactive = no such curve, though single readings can be large; an effect the other way counts as inactive or inconclusive.

Legend:
[1] = qHTS assay to identify small molecule antagonists of the constitutive androstane receptor (CAR) signaling pathway - cell viability counter screen (AID 1224837); also: nearly all actives have a fitted effect of over 45% in size
In short: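 To flag cytotoxic false antagonists, HepG2 hCAR/CYP2B6-2.2kb cells were treated 23 hr with 15-concentration compound series and 50 nM CITCO at 37 C/5% CO2; CellTiter-Fluor fluorescence was the measured end point.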

[2] = biological target: Nuclear receptor subfamily 1 group I member 3 (Homo sapiens) (UniProt Q14994); assay: qHTS assay to identify small molecule antagonists of the constitutive androstane receptor (CAR) signaling pathway (AID 1224838);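 also: HepG2 cells stably expressing hCAR with CYP2B6 luciferase reporter stimulated by CITCO; nearly all actives have a fitted effect of over 40% in size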
In short: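 Human hepatoma HepG2 cells expressing hCAR and a CYP2B6 promoter (2.2 kb) luciferase construct; compound titration (15 points) with 50 nM CITCO final, 24 h at 37 C/5% CO2; luminescence via ONE-Glo after 30 min at room temperature.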

[3] = biological target: Nuclear receptor subfamily 1 group I member 3 (Homo sapiens) (UniProt Q14994); assay: qHTS assay to identify small molecule agonists of the constitutive androstane receptor (CAR) signaling pathway (AID 1224839);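 also: HepG2 cells stably carrying human CAR and a CYP2B6 luciferase reporter; nearly all actives have a fitted effect of over 15% in size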
In short: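 Using human hepatoma HepG2 cells engineered with hCAR and a CYP2B6-2.2kb reporter, 15-concentration compound series were incubated 24 h alongside PK11195 at 0.75 uM final, with luminescence quantified afterwards.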

[4] = qHTS assay to identify small molecule antagonists of the estrogen related receptor signaling pathway with the pleiotropic PPARgamma coactivator (PGC) from Tox21 10K library - cell viability counter screen (AID 1224840; active = well fitted cell-killing curve with a large enough effect in the repeat runs, not every such curve was filed as active; also: nearly all actives have a fitted effect of over 40% in size)
In short: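 Seeded PGC/ERR cells (2,000/well, 6 h, 37 C/5% CO2) get compound by pin tool; 17.5 h incubation at 37 C; CellTiter-Fluor added, 30 min, fluorescence measured.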

[5] = qHTS assay to identify small molecule antagonists of the estrogen related receptor signaling pathway with the pleiotropic PPARgamma coactivator (PGC) from Tox21 10K library (AID 1224841; call rule not given here; also: actives are mostly falling curves and most rising ones were filed inactive; nearly all actives have a fitted effect of over 50% in size)
In short: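 Test chemicals dissolved in DMSO were applied to pre-incubated (6 h) PGC/ERR cells at 2,000 cells/well for an 18 h, 37 C treatment; reporter luminescence was then read using One-Glo.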

[6] = qHTS assay to identify small molecule agonists of the estrogen related receptor signaling pathway with the pleiotropic PPARgamma coactivator (PGC) from Tox21 10K library (AID 1224842); also: nearly all actives have a fitted effect of over 15% in size
In short: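 Luminescence from One-Glo (30 min, room temperature) measured after PGC/ERR cells had 18 h at 37 C with pinned compound (23 nL in DMSO). Cells had been seeded at 2,000 per well and pre-incubated 6 h.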

[7] = biological target: Thyrotropin receptor (Homo sapiens) (UniProt P16473); assay: qHTS assay to identify small molecule agonists of the thyroid stimulating hormone receptor (TSHR) signaling pathway (AID 1224843; calls by dose curve; also: nearly all actives have a fitted effect of over 45% in size)
In short: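 Agonist activity read as cAMP rise via d2/cryptate HTRF competition, 1 h room-temperature detection, in HEK293 cells expressing TSHR. Fifteen-point titrations, each run in triplicate, with a 30 min room-temperature incubation beforehand.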

[8] = qHTS assay to identify small molecule agonists of the hypoxia (HIF-1) signaling pathway - cell viability counter screen (AID 1224844; calls by dose curve; also: nearly all actives have a fitted effect of over 50% in size; also: potency is read from the fitted curve at half-maximal effect)
In short: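 HRE-bla ME-180; 0.5% dFBS; cpd 17 h, 37C, 5% CO2; CellTiter-Glo lum., 30 min RT, post-FRET read, same wells.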

[9] = qHTS assay to identify small molecule agonists of H2AX (AID 1224845; active = well fitted activation curve with a large enough effect in the signal ratio in the repeat runs, not every such curve was filed as active; the % refers to the signal ratio)
In short: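 Phospho-H2AX Ser139 measured by HTRF (ex 320 nm; em 665 and 620 nm) after 24 hr antibody incubation. Compounds, 15 concentrations, 0.76% DMSO, were applied to CHO-K1 cells for 3hr at 37C before lysis.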

[10] = qHTS assay to identify small molecule agonists of the hypoxia (HIF-1) signaling pathway (AID 1224846; active = well fitted activation curve with a large enough effect in the signal ratio in the repeat runs, not every such curve was filed as active; the % refers to the signal ratio)
In short: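 Reporter induction in HRE-bla ME-180 cells is taken as agonism: cells sit 5 hrs after plating, receive compounds or DMSO only, incubate 17 hrs at 37C under 5% CO2, and are loaded with CCF4-AM for beta-lactamase FRET measurement.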

[11] = qHTS assay to identify small molecule agonists of H2AX - cell viability counter screen (AID 1224847; calls by dose curve;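 also: wild-type CHO-K1 cells; top concentration of the series differs between compounds; nearly all actives have a fitted effect of over 30% in size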)
In short: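 After overnight plating of 1000 CHO-K1 cells per well, a 15-concentration compound series was applied for 3 hr at 37C. Luminescence from CellTiter-Glo, read following 30 min at room temperature, reflected cell viability.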

[12] = qHTS assay to identify small molecule antagonists of the estrogen related receptor (ERR) signaling pathway from Tox21 library (AID 1224848); also: nearly all actives have a fitted effect of over 50% in size
In short: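 Luciferase luminescence (ONE-Glo, 30 min room temperature) was the read-out. Cells of the NTP-supplied ERR line, 2,000 per well, were given 6 h at 37 C before compound addition in DMSO and 18 h exposure at 37 C.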

[13] = qHTS assay to identify small molecule agonists of the estrogen related receptor (ERR) signaling pathway from Tox21 library (AID 1224849; calls by dose curve; also: nearly all actives have a fitted effect of over 15% in size); conditions: ERR reporter cell line, ONE-Glo luciferase, 18 h; at 92.4 µM (top of the series) unless noted
In short: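 Tox21 compounds tested for ERR agonism in an NTP reporter cell line: 18 h treatment at 37 C, then ONE-Glo luminescence.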

[14] = qHTS RealTime-Glo MT Cell Viability Assay in HepG2 cells - 24 hour (AID 1224867); also: nearly all actives have a fitted effect of over 50% in size
In short: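 HepG2 cells were seeded at 600 cells/well together with NanoLuc luciferase and a cell-permeant prosubstrate, preincubated 5 h at 37 C/5% CO2, then pin-dosed with compounds in DMSO. Nonlytic luminescence from viable cells was read at each time point.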

[15] = qHTS RealTime-Glo MT Cell Viability Assay in HEK293 cells - 32 hour (AID 1224868)
In short: (§1)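 HEK293 cells were seeded at 600 cells/well together with NanoLuc luciferase and cell-permeant prosubstrate, preincubated 5 h at 37 C/5% CO2, then given compound in DMSO by pintool. Luminescence from viable-cell prosubstrate reduction was read repeatedly over 40 h.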

[16] = A CellTox Green Cytotoxicity Assay to monitor cytotoxicity in HEK293 cells - 0 hour (AID 1224869); also: nearly all actives have a fitted effect of over 50% in size; also: potency is read from the fitted curve at half-maximal effect
In short: (§2)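 Tox21 screen in HEK293: membrane-impermeant cyanine dye fluoresces on binding dead-cell DNA; compound pinned 5 h post-seeding, plates held at 37 C, signal read repeatedly through 40 h.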

[17] = qHTS RealTime-Glo MT Cell Viability Assay in HEK293 cells - 16 hour (AID 1224872)
In short: as §1

[18] = qHTS RealTime-Glo MT Cell Viability Assay in HepG2 cells - 8 hour (AID 1224873); also: nearly all actives have a fitted effect of over 55% in size
In short: (§3)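 Real-time viability: cells seeded at 600 per well together with NanoLuc and cell-permeant prosubstrate, compounds added after 5 h incubation. Luminescence tracked at 0, 8, 16, 24, 32 and 40 h of exposure.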

[19] = qHTS RealTime-Glo MT Cell Viability Assay in HepG2 cells - 40 hour (AID 1224870); also: nearly all actives have a fitted effect of over 50% in size
In short: as §3

[20] = A CellTox Green Cytotoxicity Assay to monitor cytotoxicity in HEK293 cells - 40 hour (AID 1224871); also: nearly all actives have a fitted effect of over 45% in size; also: potency is read from the fitted curve at half-maximal effect
In short: as §2
% is scaled to controls: 0 for no effect and ±100 for the full control effect.

Thyrotropin receptor (Homo sapiens), sequence (P16473 whole entry, looked up): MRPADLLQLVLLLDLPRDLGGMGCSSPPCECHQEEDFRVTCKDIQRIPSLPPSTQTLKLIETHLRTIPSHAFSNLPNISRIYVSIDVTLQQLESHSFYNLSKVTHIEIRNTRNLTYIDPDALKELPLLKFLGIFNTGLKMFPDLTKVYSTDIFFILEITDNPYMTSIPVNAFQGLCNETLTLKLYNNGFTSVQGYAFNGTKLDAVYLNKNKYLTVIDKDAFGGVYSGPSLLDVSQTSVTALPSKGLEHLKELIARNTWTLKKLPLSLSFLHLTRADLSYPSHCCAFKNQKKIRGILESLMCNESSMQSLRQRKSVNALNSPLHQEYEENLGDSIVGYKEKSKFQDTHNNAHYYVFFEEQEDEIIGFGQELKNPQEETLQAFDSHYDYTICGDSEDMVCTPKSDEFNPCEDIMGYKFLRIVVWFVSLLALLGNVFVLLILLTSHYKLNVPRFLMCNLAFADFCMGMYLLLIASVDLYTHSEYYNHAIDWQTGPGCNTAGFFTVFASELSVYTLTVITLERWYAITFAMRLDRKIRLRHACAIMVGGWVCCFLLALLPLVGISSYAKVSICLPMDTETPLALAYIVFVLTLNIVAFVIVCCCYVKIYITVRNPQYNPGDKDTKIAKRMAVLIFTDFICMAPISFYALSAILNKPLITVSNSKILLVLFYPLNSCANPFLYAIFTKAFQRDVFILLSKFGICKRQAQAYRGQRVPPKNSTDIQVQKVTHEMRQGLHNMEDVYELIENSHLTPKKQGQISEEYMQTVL
Nuclear receptor subfamily 1 group I member 3 (Homo sapiens), sequence (Q14994 whole entry, looked up): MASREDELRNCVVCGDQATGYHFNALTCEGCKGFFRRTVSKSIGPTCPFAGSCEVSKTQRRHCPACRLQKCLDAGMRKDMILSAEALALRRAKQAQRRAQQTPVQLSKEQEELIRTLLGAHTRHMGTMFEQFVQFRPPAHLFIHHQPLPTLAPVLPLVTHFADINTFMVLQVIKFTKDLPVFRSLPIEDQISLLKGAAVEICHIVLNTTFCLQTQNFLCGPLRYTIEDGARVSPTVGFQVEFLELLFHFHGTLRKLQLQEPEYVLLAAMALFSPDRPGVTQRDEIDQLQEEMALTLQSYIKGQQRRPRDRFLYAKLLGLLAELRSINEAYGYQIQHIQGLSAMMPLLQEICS

C=CC(=C)CC/C=C(\C)CCC=C(C)C
inactive: activity change, negative = cytotoxicity [1] -2.25% [at 19 µM] | activity, negative = inhibition [2] 8.18% [at 19 µM] | activation [3] 4.39% [at 19 µM] | viability change, negative = cytotoxic [4] -0.28% [at 19 µM] | activity, negative = inhibition [5] 0% [at 19 µM] | activation [6] 0% [at 19 µM] | activation [7] -0.893% [at 19 µM] | activity change, negative = cytotoxicity [8] 1.43% [at 15.8 µM] | activation (H2AX phosphorylation) [9] -0.467% [at 31.6 µM] | activation [10] -0.763% [at 15.8 µM] | activity change, negative = cytotoxicity [11] 2.41% [at 31.6 µM] | activity, negative = inhibition [12] -7.19% [at 19 µM] | activity change, positive = activation [13] -3.55% [at 19 µM] | activity change, negative = cytotoxicity [14] 0.599% [at 15.8 µM] | activity change, negative = cytotoxic [15] -12.8% [at 15.8 µM] | cytotoxicity [16] 0.448% [at 15.8 µM] | activity change, negative = cytotoxicity [17] -2.14% [at 15.8 µM] | viability change, negative = cytotoxic [18] 1.83% [at 15.8 µM]

C=CC(=O)OCCC#N
active: activity change, positive = activation [13] 47%
inactive: Potency [1] | Potency [2] | Potency [3] | Potency [4] | Potency [5] | Potency [7] | Potency [8] | outcome [10] | Potency [12] | Potency [14] | Potency [16] | Potency [19] | Potency [17] | Potency [18]

CCNc1nc(NC(C)CC)nc(OC)n1 (configuration not stated)
inactive: Potency [1] | Potency [2] | Potency [3] | Potency [4] | Potency [5] | Potency [6] | Potency [7] | Potency [8] | Potency [9] | outcome [10] | Potency [11] | Potency [12] | Potency [14] | Potency [15] | Potency [19] | Potency [17] | Potency [18]

CC1=CCC(=O)O1
inactive: Potency [1] | Potency [2] | Potency [3] | Potency [4] | Potency [5] | Potency [6] | Potency [7] | Potency [8] | outcome [10] | Potency [11] | Potency [12] | activity change, positive = activation [13] 8.22% | Potency [14] | Potency [15] | Potency [16] | Potency [19] | Potency [20] | Potency [17] | Potency [18]

CCc1cccc(CC)c1NC(=O)C(=O)O
inactive: Potency [1] | Potency [2] | Potency [3] | Potency [4] | Potency [5] | Potency [6] | Potency [7] | Potency [8] | Potency [9] | outcome [10] | Potency [11] | Potency [12] | activity change, positive = activation [13] -1.7% | Potency [14] | Potency [16] | Potency [19] | Potency [20] | Potency [17]

OCCCCl
inactive: Potency [1] | Potency [2] | Potency [3] | Potency [4] | Potency [6] | Potency [7] | Potency [9] | outcome [10] | Potency [11] | Potency [12] | activity change, positive = activation [13] -6.99% | Potency [14] | Potency [16] | Potency [19] | Potency [20] | Potency [17] | Potency [18]

CCOC(OCC)C(=O)c1ccccc1
inactive: Potency [1] | Potency [2] | Potency [3] | Potency [4] | Potency [5] | Potency [6] | Potency [8] | Potency [9] | outcome [10] | Potency [11] | Potency [12] | activity change, positive = activation [13] 1.64% | Potency [14] | Potency [15] | Potency [16] | Potency [19] | Potency [20] | Potency [17] | Potency [18]

C/C=C/C(=O)C1=C(C)CCCC1(C)C
inactive: Potency [1] | Potency [2] | Potency [3] | Potency [4] | Potency [6] | Potency [7] | Potency [9] | outcome [10] | Potency [11] | activity change, positive = activation [13] -5.63% | Potency [14] | Potency [16] | Potency [19] | Potency [17] | Potency [18]

O=c1cccc[nH]1
inactive: Potency [1] | Potency [2] | Potency [3] | Potency [4] | Potency [5] | Potency [6] | Potency [7] | Potency [8] | Potency [9] | outcome [10] | Potency [11] | Potency [12] | activity change, positive = activation [13] 0.143% | Potency [14] | Potency [15] | Potency [19] | Potency [20] | Potency [17]

CO[Si](CCCNCCNCCN)(OC)OC
inactive: Potency [1] | Potency [2] | Potency [3] | Potency [4] | Potency [6] | Potency [7] | Potency [9] | outcome [10] | Potency [11] | Potency [12] | activity change, positive = activation [13] 2.38% | Potency [14] | Potency [15] | Potency [19] | Potency [20] | Potency [17] | Potency [18]

COC(=O)[C@]1(C)CCC[C@@]2(C)[C@H]1CC=C1C=C(C(C)C)CC[C@@H]12
inactive: Potency [1] | Potency [2] | Potency [3] | Potency [4] | Potency [5] | Potency [6] | Potency [7] | activity change, positive = activation [13] -22.1% | Potency [14] | Potency [17] | Potency [18]
active: Potency [16] 24.5 µM | Potency [20] 38.9 µM

COc1cccc(CCc2ccccc2OCC(CN(C)C)OC(=O)CCC(=O)O)c1 (configuration not stated)
inactive: Potency [1] | Potency [2] | Potency [3] | Potency [4] | Potency [5] | Potency [6] | Potency [7] | Potency [9] | outcome [10] | Potency [11] | Potency [12] | activity change, positive = activation [13] -1.11% [at 42.5 µM] | Potency [14] | Potency [16] | Potency [19] | Potency [20] | Potency [17] | Potency [18]
active: Potency [8] 19 µM

CC(C)CCOCCC(C)C
inactive: Potency [1] | Potency [2] | Potency [3] | Potency [4] | Potency [5] | Potency [6] | Potency [7] | outcome [10] | Potency [11] | Potency [12] | activity change, positive = activation [13] -1.03% | Potency [14] | Potency [15] | Potency [16] | Potency [19] | Potency [20] | Potency [17] | Potency [18]

CCCCCCCCCCCCCOP(=O)(O)O
inactive: Potency [1] | Potency [2] | Potency [3] | Potency [4] | Potency [5] | Potency [6] | Potency [8] | Potency [9] | outcome [10] | Potency [11] | Potency [12] | activity change, positive = activation [13] -2% | Potency [14] | Potency [15] | Potency [16] | Potency [19] | Potency [20] | Potency [17] | Potency [18]
